Reference: the supplement of paper PMC10981050
“And” between values parts separate entries of the source, which are not always exact repeats. Equal values may be shown once. Where a name gives a salt, the structure may show the parent alone.

Columns and labels:
Test in all cases: cell viability relative to vehicle control; higher = less cytotoxic
Details in all cases: 10 µM
K562 = test system: K562
Outline: (§1)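 CRISPR-edited mutant clones and isogenic wild-type clones from four leukaemia lines were screened against Selleck bioactive, kinase and epigenetic probe libraries, with identity-inconsistent compounds excluded. Each compound was acoustically dispensed at a single 10 µM dose into 384-well plates holding 2000 cells in 50 µL medium per well. After 48 h the supernatant was removed and CellTiter-Glo luminescence was read. Viability was expressed as percent of the on-plate vehicle control and analysed in Genedata Screener.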

MARIMO = test system: MARIMO
Outline: as §1

MOLM14 = test system: MOLM14
Outline: as §1

OCI-AML2 = test system: OCI-AML2
Outline: as §1

Row | Compound | cell viability (K562; SRSF2 genotype: SRSF2 P95H/wt) | cell viability (K562; SRSF2 genotype: SRSF2 wt/wt) | cell viability (MARIMO; SRSF2 genotype: SRSF2 P95H/wt) | cell viability (MARIMO; SRSF2 genotype: SRSF2 wt/wt) | cell viability (MOLM14; SRSF2 genotype: SRSF2 P95H/wt) | cell viability (MOLM14; SRSF2 genotype: SRSF2 wt/wt) | cell viability (OCI-AML2; SRSF2 genotype: P95H/wt) | cell viability (OCI-AML2; SRSF2 genotype: wt/wt)
1 | C=C(C)[C@@H]1CC[C@]2(C(=O)O[C@@H]3O[C@H](CO[C@@H]4O[C@H](CO)[C@@H](O[C@@H]5O[C@@H](C)[C@H](O)[C@@H](O)[C@H]5O)[C@H](O)[C@H]4O)[C@@H](O)[C@H](O)[C@H]3O)CC[C@]3(C)[C@H](CC[C@@H]4[C@@]5(C)CC[C@H](O[C@@H]6OC[C@H](O)[C@H](O)[C@H]6O[C@@H]6O[C@@H](C)[C@H](O)[C@@H](O)[C@H]6O)[C@@](C)(CO)[C@@H]5CC[C@]43C)[C@@H]12 [Anemoside B4] | 93.9% and 103% | 92% | 96.1% | 110% | 96.9% | 97.4% | 93.2% | 105%
2 | CN1CCN(c2ccc3nc(-c4c(N)c5c(F)cccc5[nH]c4=O)[nH]c3c2)CC1 [Dovitinib Dilactic acid (TKI258 Dilactic aci] | 6.48% and 13.2% | 8.9% | 10.8% | 12.8% | 0.16% | 0.07% | 0.15% | 0.51%
3 | Cc1nc(Nc2ccc(F)cc2)nc(N2CCc3ccccc3C2C)c1C (stereo unspecified) [Revaprazan Hydrochloride] | 66.5% and 73.7% | 68.7% | 67.6% | 56.4% | 63.3% | 72.5% | 75% | 67.2%
4 | CC(C)C(=O)OCC(=O)[C@@]12O[C@H](C3CCCCC3)O[C@@H]1C[C@H]1[C@@H]3CCC4=CC(=O)C=C[C@]4(C)[C@H]3[C@@H](O)C[C@@]12C [Ciclesonide] | 57% and 55.7% | 62.1% | 63.6% | 68.9% | 41.4% | 41.6% | 25.5% | 59.6%
5 | COc1cc(OC)c2c(=O)[nH]c(-c3cc(C)c(OCCO)c(C)c3)nc2c1 | 81.8% and 87.1% | 87.5% | 80.1% | 71.1% | 77.8% | 81.3% | 79% | 86%
6 | CC(C)(C)NS(=O)(=O)c1cncc(-c2cc(F)c3nc(N)nn3c2)c1 | 100% and 102% | 101% | 93.8% | 93.9% | 92.5% | 103% | 81.1% | 80.8%
7 | CC1(C)C=Cc2cc(-c3coc4cc(O)ccc4c3=O)ccc2O1 [Corylin] | 78.5% and 85.9% | 85.4% | 70.9% | 69.7% | 97% | 97.4% | 56.4% | 60.8%
8 | Cc1ccc(NCCN(C)CCNc2ccnc3cc(Cl)ccc23)c2c(=O)c3ccccc3sc12 | 75.8% and 92.5% | 76.6% | 78% | 88.2% | 81% | 79.7% | 85.9% | 84%
9 | CC(/C=C1\SC(=S)N(CC(=O)O)C1=O)=C\c1ccccc1 [Epalrestat] | 99.9% and 110% | 107% | 104% | 102% | 106% | 103% | 102% | 95.3%
10 | COc1ccc(C(=O)O)c(O)c1 [4-Methoxysalicylic acid] | 104% and 95.4% | 107% | 98.6% | 99.3% | 98.1% | 106% | 101% | 106%
11 | CN1CCN(C(=O)c2ccc(-c3ccc4c(C=O)c(O)ccc4c3)s2)CC1 | 68.3% and 74.8% | 71.6% | 66.8% | 53.4% | 73.2% | 76.8% | 72.9% | 79.5%
12 | COC(=O)[C@H](CC(C)C)NC(=O)c1ccc(NC[C@@H](N)CS)cc1-c1cccc2ccccc12 [GGTI 298 TFA salt] | 7.41% and 14.8% | 31.9% | 55% | 51.1% | 41% | 50.6% | 40.6% | 37.7%
13 | NC(=O)c1[nH]cnc1N [4-Amino-5-imidazolecarboxamide] | 101% and 104% | 105% | 101% | 107% | 99.1% | 108% | 97.3% | 108%
14 | Oc1cc(O)c2c(c1)OC(c1ccc(O)c(O)c1)C(OC1(c3ccc(O)c(O)c3)Oc3cc(O)cc(O)c3C(O)C1O)C2 (stereo unspecified) [Proanthocyanidins] | 102% and 105% | 104% | 107% | 98.7% | 89.9% | 102% | 92.6% | 101%
15 | Nc1ccc(O)c(C(=O)O)c1 [Mesalamine (Lialda)] | 94.9% and 87.4% | 90.1% | 89.8% | 94.7% | 87.3% | 92.1% | 97.2% | 100%
16 | COc1ccccc1 [Anisole] | 96.8% and 90.2% | 102% | 98.6% | 101% | 94.6% | 101% | 99.5% | 110%
17 | CC1(C)C2CCC1(C)C(O)C2 (stereo unspecified) [Borneol] | 101% and 89.9% | 94.2% | 89.7% | 99.5% | 97.5% | 99.5% | 87.9% | 105%
18 | NC(=O)[C@@H](CCC(F)(F)F)N(Cc1ccc(-c2ncon2)cc1F)S(=O)(=O)c1ccc(Cl)cc1 | 92.5% and 98.1% | 93.9% | 84.8% | 96.6% | 88.2% | 97.9% | 106% | 104%
19 | Cc1cccc(Nc2ccncc2S(=O)(=O)NC(=O)NC(C)C)c1 [Torsemide (Demadex)] | 100% and 105% | 102% | 101% | 103% | 105% | 101% | 103% | 104%
20 | CC(=O)OC(C)C(C)C(=O)OCC12C3CC(C)(C)[C@H](O[C@@H]1C[C@]1(C)C3=CCC3C4(C)CCC(O[C@@H]5O[C@H](C(=O)O)[C@@H](O[C@H]6O[C@H](CO)[C@@H](O)[C@H](O)[C@H]6O)[C@H](O)[C@H]5O[C@@H]5OC[C@@H](O)[C@H](O)[C@H]5O)[C@](C)(CO)C4CCC31C)C2O (stereo partly specified) [Sodium Aescinate] | 90.7% and 98.9% | 93.9% | 95.5% | 96.8% | 89.4% | 92.3% | 88.5% | 93.2%
21 | CC(CNC(=O)c1cccnc1)NC(=O)c1cccnc1 (stereo unspecified) [Nicaraven] | 100% and 95.4% | 107% | 106% | 108% | 101% | 104% | 101% | 98.4%

Row | Compound | cell viability (K562; SRSF2 genotype: SRSF2 P95H/wt) | cell viability (K562; SRSF2 genotype: SRSF2 wt/wt) | cell viability (MARIMO; SRSF2 genotype: SRSF2 P95H/wt) | cell viability (MARIMO; SRSF2 genotype: SRSF2 wt/wt) | cell viability (MOLM14; SRSF2 genotype: SRSF2 P95H/wt) | cell viability (MOLM14; SRSF2 genotype: SRSF2 wt/wt) | cell viability (OCI-AML2; SRSF2 genotype: P95H/wt) | cell viability (OCI-AML2; SRSF2 genotype: wt/wt)
22 | CN(C)c1ccc2nc3ccc(=[N+](C)C)cc-3sc2c1 [Methylene Blue] | 33.4% and 27.2% | 17.1% | 13.1% | 14.2% | 5.69% | 2.58% | 5.27% | 7.07%
23 | CC[C@H](NC(=O)[C@H](C)NC)C(=O)N1C[C@@H](O)C[C@H]1Cc1c(-c2[nH]c3cc(F)ccc3c2C[C@@H]2C[C@H](O)CN2C(=O)[C@H](CC)NC(=O)[C@H](C)NC)[nH]c2cc(F)ccc12 | 97.7% and 102% | 99.4% | 78.6% | 93.4% | 61.6% | 65.4% | 103% | 107%
24 | Clc1ccc(CCC(Cn2ccnc2)Sc2c(Cl)cccc2Cl)cc1 (stereo unspecified) [Butoconazole nitrate] | 74.1% and 80.8% | 75.7% | 75.8% | 83.9% | 79.7% | 75.7% | 71.5% | 69.6%
25 | COc1cc(CO)ccc1O [Vanillyl Alcohol] | 97.3% and 89.7% | 88.8% | 94.9% | 100% | 92.1% | 95.9% | 92.4% | 91.7%
26 | C=CC(=O)N1CCC[C@@H](n2nc(-c3ccc(Oc4ccccc4)cc3)c3c(N)ncnc32)C1 | 35.9% and 57.5% | 42.9% | 70.9% | 89.1% | 16.5% | 17.8% | 44.3% | 53.1%
27 | Cc1cn([C@H]2C[C@H](N=[N+]=[N-])[C@@H](CO)O2)c(=O)[nH]c1=O [Zidovudine (Retrovir)] | 96.5% and 101% | 101% | 102% | 113% | 95.5% | 105% | 101% | 105%
28 | Oc1ccc([C@H]2COc3cc(O)ccc3C2)cc1 [Equol] | 90.4% and 101% | 103% | 99.9% | 104% | 95.2% | 104% | 92% | 88.4%
29 | O=C(CCc1ccc(O)cc1)c1c(O)cc(O)cc1O [Phloretin] | 96.9% and 94.4% | 98.1% | 93.5% | 90.2% | 91% | 95.7% | 87.5% | 87.9%
30 | COc1cc(C(C)=O)ccc1OCCCN1CCC(c2noc3cc(F)ccc23)CC1 [Iloperidone (Fanapt)] | 81.7% and 86.8% | 86.3% | 68.2% | 90.2% | 85.9% | 88.5% | 71.4% | 83.4%
31 | NC(=O)c1cccc2cn(-c3ccc(C4CCCNC4)cc3)nc12 (stereo unspecified) [MK-4827(Niraparib)] | 102% and 104% | 86.9% | 40.9% | 57.4% | 25.2% | 8.96% | 45.3% | 51.5%
32 | OCC(O)C(O)C(O)C(O)CO (stereo unspecified) [Dulcitol] | 102% and 104% | 99.7% | 105% | 107% | 99.9% | 106% | 105% | 103%
33 | CCCC(=O)Nc1cccc(NC(=O)c2ccccc2Br)c1 | 92.9% | 95.5% | 97.8% | 96.5% | 102% | 100% | 95.7% | 95%
34 | C=C(C)C1CC=C(C)CC1 (single isomer, unassigned; (+)) [(+)-Dipentene] | 114% and 103% | 116% | 104% | 108% | 110% | 108% | 109% | 115%
35 | CCOC(=O)c1cc2ccccc2oc1=O [Ethyl Coumarin-3-carboxylate] | 96.8% and 96.2% | 92.9% | 94.3% | 97.2% | 88.7% | 98% | 95% | 96.8%
36 | O=C(c1cn(Cc2cncn2Cc2ccc(Br)cc2)cc1-c1cccc2ccccc12)N1CCOCC1 | 48.4% and 62.4% | 47.2% | 34.1% | 36.4% | 35.1% | 39.1% | 25.7% | 32.2%
37 | COC(=O)N1CCN(Cc2cccc(NC(=O)Nc3ccc(C)nc3)c2F)CC1 | 89.4% and 89.7% | 96.5% | 91.9% | 94.2% | 100% | 99.9% | 88.4% | 87.2%
38 | Cc1cc(C)cc(C(=O)NOCCCCCC(=O)NO)c1 | 1.41% and 17.1% | 4.57% | 7.1% | 10.6% | 0.7% | 0.46% | 2.75% | 5.29%
39 | c1ccc2c(CC3=NCCN3)cccc2c1 [Naphazoline hydrochloride (Naphcon)] | 102% and 99.6% | 94.5% | 106% | 107% | 97.1% | 103% | 97.8% | 106%
40 | CCCc1cc(C)[nH]c(=O)c1CNC(=O)c1cc(-c2ccc(N3CCN(C(C)C)CC3)nc2)cc2c1cnn2C(C)C | 36.5% and 35% | 30.5% | 81.1% | 80% | 49.8% | 60.8% | 4.14% | 31.8%
41 | CN(C)C/C=C/C(=O)Nc1ccc(C(=O)Nc2cccc(Nc3ncc(Cl)c(-c4c[nH]c5ccccc45)n3)c2)cc1 | 12.4% and 22.2% | 16.8% | 0.73% | 1.23% | 0.23% | 0.21% | 0.37% | 0.63%
42 | COc1cc2c(cc1OC)[C@@H](Cc1ccc(Oc3cc(C[C@@H]4c5cc(OC)c(OC)cc5CCN4C)ccc3O)cc1)N(C)CC2 [Dauricine] | 38% and 41.8% | 18.5% | 2.46% | 15.1% | 1.5% | 1.07% | 5.34% | 4.94%
